These results are taken from PubChem BioAssay.

A number with no mark means an inactive call. Activity calls are given as the source filed them.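 How the source made its calls: active means inhibition at or above 50% relative to wild type and mutant plate controls; inactive means inhibition below 50%.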

A short description of this assay: loss of swimming-algae plug formation – whole organism, Chlamydomonas reinhardtii, WT vs cilia-less mutant, absorbance, 96-well, primary screen (AID 463189).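 Further: 0% = wild type cc124 cells in DMSO and 100% = ciliumless bld1 mutant cells.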 The following applies: Chlamydomonas reinhardtii gravitaxis, OD600 absorbance, 2 days; at 10 µM; hits give high values.
As for `O=[N+]([O-])c1cccc2c(Br)[nH]nc12`, the inhibition (commonly the drop in the measured response relative to a control, in per cent) is 136% (active). Take `O=C(O)/C=C/C(O)c1ccc(Cl)cc1` (stereo not given): the inhibition was -3.97%.

Take `CCCN(CC1CC1)c1nc(C)nc(Nc2c(Cl)cc(Cl)cc2Cl)c1Cl`: the inhibition is 3.71%. The value for `Nc1ncnc2c1ncn2[C@@H]1O[C@H](COP(=O)(O)OP(=O)(O)OP(=O)(O)OP(=O)(O)OC[C@@H]2O[C@H](n3cnc4c(N)ncnc43)C(O)[C@@H]2O)[C@H](O)C1O` (stereo not given in full) was 15%; that for `CCOC(=O)c1ncn2c1CN(C)C(=O)c1cc(F)ccc1-2` was 1.79%; that for `CN(C)CCC(c1ccc(Cl)cc1)c1ccccn1` (stereo not given) was 9.56%. Regarding `O=c1[nH]c(=O)n([C@H]2C[C@H](O)[C@@H](CO)O2)cc1Br`, the inhibition was 2.45%. `Cc1ccc([N+](=O)[O-])cc1S(=O)(=O)N(C)C`: the inhibition was -11.4%.

For the molecule `O=C(N[C@@H](Cc1ccccc1)C(=O)CCl)OCc1ccccc1`, the inhibition was 0.05%. For `CN(C)C(N)=NCCC[C@H](N)C(=O)O`, the inhibition was 11.1%. The value for `COC(=O)[C@H]1[C@H]2C[C@@H]3c4[nH]c5cc(OC)ccc5c4CCN3C[C@H]2C[C@@H](OC(=O)c2cc(OC)c(OC)c(OC)c2)[C@@H]1OC` was -3.87%. Take `C[N+](C)(C)CC=O`: the inhibition is 5.9%. For the molecule `N=C(N)c1ccc(OCCCCCOc2ccc(C(=N)N)cc2)cc1` (tested in a mixture with another compound), the inhibition was 143% (active). In the case of `O=C(O)C1=CCCN(CCON=C(c2ccccc2)c2ccccc2)C1` it was -1.19%; in that of `Cc1ccc(/C(=C\CN2CCCC2)c2ccccn2)cc1`, 11.6%. The value for `OCC1NCC(O)C(O)C1O` (stereo not given) was -0.461%; that for `COC(=O)c1c(-c2cc(OC)c(OC)c(OC)c2)c2ccnc(OCc3ncccn3)c2c(=O)n1Cc1ccnc(C)c1` was -6.21%. The value for `NC[C@H](O)c1ccc(O)c(O)c1` was 6.74%; that for `NC[C@@H]1O[C@H](C23CC4CC(CC(C4)C2)C3)Cc2c1ccc(O)c2O` was 0.204%. Consider `O=C(O)CCC/C=C\C[C@@H]1[C@@H](/C=C/[C@H](O)C2Cc3ccccc3C2)[C@@H](F)C[C@@H]1O`, for which the inhibition is -14%.

Regarding `NC1CCN(c2cccc(Cl)n2)CC1`, the inhibition is -3.28%. In the case of `CCCCC/C=C\CC(O)/C=C/c1cccc(CC(O)CCCCO)n1` (stereo not given) it was -1.14%; in that of `CC(CCc1ccc(O)cc1)NCCc1ccc(O)c(O)c1` (stereo not given), -1.59%. In the case of `CC(C)Cn1c(=O)n(C)c(=O)c2[nH]cnc21` it was 1.72%.

Turning to `O=C(O)c1ccccc1Nc1cccc(OCc2ccc3ccccc3n2)c1`, the inhibition is 8.8%. In the case of `CNCCNS(=O)(=O)c1cccc2cnccc12` it was 5.09%; in that of `NCCCCNCCCN`, -15.4%.

Take `N#CC(=C(\N)Sc1ccccc1N)/C(C#N)=C(/N)Sc1ccccc1N`: the inhibition was 13.7%.

On to `CC(C)(C)NCC(O)COc1nsnc1N1CCOCC1` (stereo not given), for which the inhibition was -8.84%. Regarding `CCCCOc1cc(CC2CNC(=O)N2)ccc1OC` (stereo not given), the inhibition was 2.83%. The value for `COc1ccccc1N1CCN(CCN(C(=O)c2ccc(I)cc2)c2ccccn2)CC1` was -3.47%; that for `O=C1c2ccccc2-c2n[nH]c3cccc1c23` was 34.8%; that for `Cn1c(=O)c2[nH]c(C3CCCC3)nc2n(C)c1=O` was -2.05%. In the case of `Cn1c(=O)c2c(nc(/C=C/c3cccc(Cl)c3)n2C)n(C)c1=O` it was 18.1%; in that of `C=C(C)C1CC=C(C(=O)O)CC1` (stereo not given), 1.75%. Turning to `CN1CCC[C@H]1c1cccnc1`, the inhibition is 0.862%. In the case of `CCCCCCCCCCC/C=C\C(C)(C)/C=C\CCCC(=O)O` it was -1.7%; in that of `CC(=O)SC1CC2=CC(=O)CC[C@]2(C)C2CC[C@@]3(C)C(CC[C@@]34CCC(=O)O4)C12` (stereo not given in full), 3.21%. In the case of `O=c1onc2cnc3ccccc3n12` it was 3.46%. The value for `Nc1nc2[nH]c(=O)cnc2c(=O)[nH]1` was 5.48%.
